# Assay results: ChEMBL document CHEMBL1961873, “Compounds: GSK PKIS; Assays: Nanosyn kinase panel” (2012)
# Target: Tyrosine-protein kinase JAK1 (Homo sapiens) (UniProt P23458)
# Conditions: at 0.1 µM
# Chain of Tyrosine-protein kinase JAK1 (Homo sapiens) (P23458 whole entry): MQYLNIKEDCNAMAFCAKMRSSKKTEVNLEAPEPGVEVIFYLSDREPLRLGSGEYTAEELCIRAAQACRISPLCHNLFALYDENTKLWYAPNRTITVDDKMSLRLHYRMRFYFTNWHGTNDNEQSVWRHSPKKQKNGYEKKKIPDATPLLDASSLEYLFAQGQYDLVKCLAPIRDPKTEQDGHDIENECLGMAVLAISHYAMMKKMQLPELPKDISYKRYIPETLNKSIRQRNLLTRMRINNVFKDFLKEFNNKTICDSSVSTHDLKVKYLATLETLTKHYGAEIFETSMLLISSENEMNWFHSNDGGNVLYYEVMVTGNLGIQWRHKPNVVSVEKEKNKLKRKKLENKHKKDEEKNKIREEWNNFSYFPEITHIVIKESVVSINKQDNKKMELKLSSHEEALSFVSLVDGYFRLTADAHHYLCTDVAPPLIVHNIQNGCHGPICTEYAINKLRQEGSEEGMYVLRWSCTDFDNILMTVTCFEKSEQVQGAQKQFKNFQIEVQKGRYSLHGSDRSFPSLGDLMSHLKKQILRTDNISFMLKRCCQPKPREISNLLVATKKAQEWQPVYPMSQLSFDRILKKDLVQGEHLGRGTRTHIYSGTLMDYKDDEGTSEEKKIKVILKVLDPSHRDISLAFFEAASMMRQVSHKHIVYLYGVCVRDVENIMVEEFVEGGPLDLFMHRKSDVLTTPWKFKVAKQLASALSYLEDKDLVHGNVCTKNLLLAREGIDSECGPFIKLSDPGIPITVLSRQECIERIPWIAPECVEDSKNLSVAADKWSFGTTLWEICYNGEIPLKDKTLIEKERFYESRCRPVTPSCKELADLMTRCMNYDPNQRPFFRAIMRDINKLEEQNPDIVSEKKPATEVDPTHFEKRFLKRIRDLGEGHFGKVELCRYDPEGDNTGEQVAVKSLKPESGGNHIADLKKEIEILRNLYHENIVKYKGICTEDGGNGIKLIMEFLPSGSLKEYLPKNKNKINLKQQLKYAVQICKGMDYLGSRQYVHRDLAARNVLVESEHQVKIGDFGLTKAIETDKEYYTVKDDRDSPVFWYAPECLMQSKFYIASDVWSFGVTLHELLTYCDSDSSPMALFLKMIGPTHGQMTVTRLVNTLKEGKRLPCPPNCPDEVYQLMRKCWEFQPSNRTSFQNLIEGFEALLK
row,SMILES,inhibition
1,CCN1CCC(CC(=O)Nc2n[nH]c3nnc(-c4cccc(F)c4F)cc23)CC1,3.38%
2,COc1cccc(-c2c[nH]c3c(N/N=C/c4ccncc4)ncnc23)c1,4.4%
3,NC(=O)c1sc(-n2cnc3ccc(C(F)(F)F)cc32)cc1OCc1ccccc1Br,3.49%
4,CC(C)COC(=O)c1ccc2c(c1)/C(=C/Nc1ccc(S(N)(=O)=O)cc1)C(=O)N2,0.07%
5,CCn1c(-c2nonc2N)nc2cnc(Oc3cccc(NC(=O)c4ccc(N(C)C)cc4)c3)cc21,0.78%
6,Fc1cccc(COc2ccc(Nc3ncnc4sc(-c5ccco5)cc34)cc2Cl)c1,0.17%
7,CC(=O)NCc1cccc(C#Cc2cncnc2Nc2ccc(OCc3cccc(F)c3)c(Cl)c2)c1,0.65%
8,CS(=O)(=O)CCNCc1coc(-c2ccc3ncnc(Nc4ccc(OCc5ccccc5)cc4)c3c2)c1,-1.63%
9,Cc1ccc2c(-c3ccnc(Nc4ccccc4)n3)c(-c3ccc(F)cc3)nn2n1,3.23%
10,O=S(=O)(CCNCc1ccc(-c2ccc3ncnc(Nc4ccc(OCc5cccc(F)c5)c(Cl)c4)c3c2)o1)c1ccccc1,3.16%
11,CCNC(=O)O[C@H]1CN[C@H](C#Cc2cc3ncnc(Nc4ccc(OCc5cccc(F)c5)c(Cl)c4)c3s2)C1,7.02%
12,c1ccc(COc2ccc(Nc3ncnc4ccc(-c5ccco5)cc34)cc2)cc1,4%
13,COC(=O)c1sc(-n2cnc3cc(OC)c(OC)cc32)cc1OCc1ccccc1C(F)(F)F,3.38%
14,Cc1cccc2c1NC(=O)/C2=N\Nc1ccc(S(N)(=O)=O)cc1,3.68%
15,CC(=O)Nc1cccc(C#Cc2cncnc2Nc2ccc(OCc3cccc(F)c3)c(Cl)c2)c1,6.03%
16,CCn1c(-c2nonc2N)nc2ccccc21,5.98%

# Target: Tyrosine-protein kinase JAK1 (Homo sapiens) (UniProt P23458)
# Conditions: at 1 µM
row,SMILES,inhibition
1,COc1ccc(CNC(=O)c2ccc(-c3cc(-c4nnc(C)o4)ccc3C)cc2)cc1,19.9%
2,Fc1ccc(-c2cc(-c3c[nH]nc3-c3ccccn3)ccn2)cc1,14.2%
3,CS(=O)(=O)CCNCc1ccc(-c2ccc3ncnc(Nc4ccc(OCc5ccccc5)c(C(F)(F)F)c4)c3c2)o1,3.56%
4,COc1ccc2c(-c3ccnc(Nc4cccc(OC(F)(F)F)c4)n3)cnn2n1,13%
5,c1ccc(-c2nc3n(c2-c2ccc4c(c2)OCO4)CCC3)nc1,4.78%
6,COc1ccc(-c2cc(-c3c[nH]nc3-c3ccccn3)ccn2)cc1,7.4%
7,COc1ccc(-c2cc3c(N)ncnc3o2)cc1,7.71%
8,FC(F)(F)c1cccc(-c2nn3ncccc3c2-c2ccnc(Nc3ccc4c(c3)OCCO4)n2)c1,-0.53%
9,N#Cc1c(NC(=O)CN2CCOCC2)sc2c1CCCC2,9.38%
10,COC(=O)Nc1nc2ccc(Oc3ccc(NC(=O)Nc4cccc(Cl)c4)cc3)cc2[nH]1,4.07%
11,CN1CCC(n2cnc(-c3ccc(F)cc3)c2-c2ccnc(Nc3ccccc3)n2)CC1,8.4%
12,Clc1ccc(-c2nn3ncccc3c2-c2ccnc(Nc3ccccc3)n2)cc1,-2.06%
13,COc1ccc(-c2nn3ncccc3c2-c2ccnc(Nc3ccc4c(c3)OCCO4)n2)cc1,1.48%
14,Nc1nc(-c2ccc(F)cc2)c(-c2ccc3ncccc3n2)s1,6.76%
15,COc1ccc2[nH]c3c4[nH]c5ccc(OC)cc5c4c4c(c3c2c1)C(=O)NC4=O,5.89%
16,Cc1ccc(O)cc1Nc1ccnc2cc(-c3ccccn3)ccc12,3.25%
17,NS(=O)(=O)c1ccc(N/N=C2\C(=O)Nc3ccc4ncccc4c32)cc1,17.3%

row,SMILES,inhibition
1,CCN1CCC(CC(=O)Nc2n[nH]c3nnc(-c4cccc(F)c4F)cc23)CC1,4.71%
2,COc1cccc(-c2c[nH]c3c(N/N=C/c4ccncc4)ncnc23)c1,15.3%
3,NC(=O)c1sc(-n2cnc3ccc(C(F)(F)F)cc32)cc1OCc1ccccc1Br,10.6%
4,CC(C)COC(=O)c1ccc2c(c1)/C(=C/Nc1ccc(S(N)(=O)=O)cc1)C(=O)N2,12.7%
5,CCn1c(-c2nonc2N)nc2cnc(Oc3cccc(NC(=O)c4ccc(N(C)C)cc4)c3)cc21,2.7%
6,Fc1cccc(COc2ccc(Nc3ncnc4sc(-c5ccco5)cc34)cc2Cl)c1,3.56%
7,CC(=O)NCc1cccc(C#Cc2cncnc2Nc2ccc(OCc3cccc(F)c3)c(Cl)c2)c1,4.76%
8,CS(=O)(=O)CCNCc1coc(-c2ccc3ncnc(Nc4ccc(OCc5ccccc5)cc4)c3c2)c1,0.69%
9,Cc1ccc2c(-c3ccnc(Nc4ccccc4)n3)c(-c3ccc(F)cc3)nn2n1,-5.84%
10,O=S(=O)(CCNCc1ccc(-c2ccc3ncnc(Nc4ccc(OCc5cccc(F)c5)c(Cl)c4)c3c2)o1)c1ccccc1,5.23%
11,CCNC(=O)O[C@H]1CN[C@H](C#Cc2cc3ncnc(Nc4ccc(OCc5cccc(F)c5)c(Cl)c4)c3s2)C1,-0.58%
12,c1ccc(COc2ccc(Nc3ncnc4ccc(-c5ccco5)cc34)cc2)cc1,2.21%
13,COC(=O)c1sc(-n2cnc3cc(OC)c(OC)cc32)cc1OCc1ccccc1C(F)(F)F,-0.23%
14,Cc1cccc2c1NC(=O)/C2=N\Nc1ccc(S(N)(=O)=O)cc1,0.61%
15,CC(=O)Nc1cccc(C#Cc2cncnc2Nc2ccc(OCc3cccc(F)c3)c(Cl)c2)c1,3.66%
16,CCn1c(-c2nonc2N)nc2ccccc21,-0.06%
